Here are results for 14 sequences from the supplement of paper PMC3545927.

For this test, the target named is furin, P09958. Nature of the test: furin cleavage Z-score vs untreated control; higher = more cleavage, active = 3.5 or more, inactive = 1 or less, 8 variable residues between constant flanks. The essentials:
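In 50 mM HEPES pH 7.5 with CaCl2 and NaCl, purified furin was incubated with bead-anchored 8-mer peptide–cDNA fusions at 1:10 enzyme:substrate in 0.01 ml. Incubation times were 7.5, 15 and 30 min. DNA set free by cleavage was adapter-tagged by PCR and sequenced, with read counts taken as abundance. Log counts relative to furin-free reactions, after lowess adjustment and median absolute deviation scaling, form the cleavage Z-score.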

This is one part of the list. The true hit rate is not given.

Sequence of furin, P09958 (P09958 whole entry, the tested form may be a part): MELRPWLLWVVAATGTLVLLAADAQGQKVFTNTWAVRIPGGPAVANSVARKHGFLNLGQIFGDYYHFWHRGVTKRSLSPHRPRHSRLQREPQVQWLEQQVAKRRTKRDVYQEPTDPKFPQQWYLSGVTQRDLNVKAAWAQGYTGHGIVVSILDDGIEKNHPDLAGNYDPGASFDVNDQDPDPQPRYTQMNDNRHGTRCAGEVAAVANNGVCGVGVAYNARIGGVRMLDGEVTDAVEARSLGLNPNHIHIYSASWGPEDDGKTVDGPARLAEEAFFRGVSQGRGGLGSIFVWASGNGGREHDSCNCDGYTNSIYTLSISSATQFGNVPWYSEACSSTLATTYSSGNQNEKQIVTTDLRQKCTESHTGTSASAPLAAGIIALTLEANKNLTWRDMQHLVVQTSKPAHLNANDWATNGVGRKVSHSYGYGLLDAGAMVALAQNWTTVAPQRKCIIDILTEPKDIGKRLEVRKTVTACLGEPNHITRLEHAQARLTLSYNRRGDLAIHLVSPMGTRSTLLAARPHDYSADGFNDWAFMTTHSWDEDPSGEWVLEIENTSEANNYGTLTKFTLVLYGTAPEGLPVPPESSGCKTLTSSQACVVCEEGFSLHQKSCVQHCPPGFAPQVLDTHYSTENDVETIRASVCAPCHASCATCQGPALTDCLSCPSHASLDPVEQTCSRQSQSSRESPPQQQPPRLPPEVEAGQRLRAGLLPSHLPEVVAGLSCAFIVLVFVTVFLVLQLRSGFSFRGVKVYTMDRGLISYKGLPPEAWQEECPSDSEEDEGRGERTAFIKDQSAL

On to CAEVVTSTWRAGNASASA [HC2253], for which the “furin cleavage Z-score” value is, setting by setting: (7.5 min) 0.989 (inactive); (15 min) 0.48 (inactive); (30 min) 1.66.

With CATTPASGSWAGNASASA [HC41], the “furin cleavage Z-score” value (7.5 min) is -0.916 (inactive), the “furin cleavage Z-score” value (15 min) was -1.61 (inactive) and the “furin cleavage Z-score” value (30 min) is -1.23 (inactive).

With CADDMEECSQAGNASASA [HC1811], the “furin cleavage Z-score” value (7.5 min) was 0.222 (inactive), the “furin cleavage Z-score” value (15 min) is -0.945 (inactive) and the “furin cleavage Z-score” value (30 min) is -0.707 (inactive).

In the case of CARRRRKKARAGNASASA [FS-2790], the “furin cleavage Z-score” value is 1.33 (7.5 min), 1.06 (15 min) and 0.0674 (inactive) (30 min).

For the sequence CARRRRQAERAGNASASA [FS-2793], the “furin cleavage Z-score” value was 10.1 (active) (7.5 min), 11.9 (active) (15 min) and 8.27 (active) (30 min).

As to CARRRRDATRAGNASASA [FS-1970], the “furin cleavage Z-score” value reads like this: (7.5 min) 13.2 (active); (15 min) 14.6 (active); (30 min) 10 (active).

As to CANAVAYYRGAGNASASA [HC867], the “furin cleavage Z-score” value is -0.298 (inactive) (7.5 min), 0.148 (inactive) (15 min) and 1.73 (30 min).

Take CAGPVRLKKKAGNASASA [FS-1527]: the “furin cleavage Z-score” value is, setting by setting: (7.5 min) -0.8 (inactive); (15 min) -1.68 (inactive); (30 min) -0.907 (inactive).

Consider CARVRRNAKKAGNASASA [FS-1978], for which the “furin cleavage Z-score” value runs as follows: (7.5 min) 6.72 (active); (15 min) 5.97 (active); (30 min) 7.62 (active).

CARVRKSLKKAGNASASA [FS-2534]: the “furin cleavage Z-score” value (7.5 min) was 0.916 (inactive), the “furin cleavage Z-score” value (15 min) was 3.69 (active) and the “furin cleavage Z-score” value (30 min) is 5.83 (active).

On to CARVRKSKGKAGNASASA [FS-1802], for which the “furin cleavage Z-score” value by setting is: (7.5 min) 0.157 (inactive); (15 min) -1.05 (inactive); (30 min) 0.116 (inactive).

For CARVRRNKRSAGNASASA [FS-1275], the “furin cleavage Z-score” value (7.5 min) is 11.3 (active), the “furin cleavage Z-score” value (15 min) was 10.9 (active) and the “furin cleavage Z-score” value (30 min) was 9.58 (active).

Consider CAKRERNKRSAGNASASA [FS-1637], for which the “furin cleavage Z-score” value is 12.5 (active) (7.5 min), 14.4 (active) (15 min) and 10.7 (active) (30 min).

Turning to CARRRKSLKTAGNASASA [FS-2783], the “furin cleavage Z-score” value was 0.0718 (inactive) (7.5 min), 1.16 (15 min) and 2.47 (30 min).
